Results filed as inconclusive are left out. The source made the active and inactive calls. Calls follow the shape of the dose curve; as a rule, active = well fitted curve in the direction sought with a large enough effect in the repeat runs; inconclusive = weak or mixed curves; inactive = no such curve, though single readings can be large; an effect the other way counts as inactive or inconclusive.
Assay: Human pregnane X receptor (PXR) small molecule agonists, qHTS cell viability counter screen (AID 1346977); also: nearly all actives have a fitted effect of over 50% in size
Settings: PXR-Luc HepG2 viability, CellTiter-Fluor, 24 h; series mostly up to 92.4 µM; activity change, negative = cytotoxicity: at the top concentration
Procedure, shortened: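 PXR-Luc HepG2 cells in medium with 5% charcoal-stripped FBS were pre-incubated 5hr, then exposed to compounds for 24hr at 37C. Viability was read in the same wells by CellTiter-Fluor fluorescence, reagent added after 23hr with a 1hr incubation.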
For `Cc1c[nH]c(=S)[nH]c1=O`, the “activity change, negative = cytotoxicity” value was 2.52% (inactive).
With `C=C(C)C(=O)OCCOP(=O)(O)O` the “activity change, negative = cytotoxicity” value was -0.806% (inactive).
With `O=C1N(c2ccccc2)c2ccccc2C1(Cc1ccncc1)Cc1ccncc1` the “activity change, negative = cytotoxicity” value was 8.94% [at 42.5 µM] (inactive).
With `CCCCCCCCCCCCOCCOS(=O)(=O)O` the “activity change, negative = cytotoxicity” value was -13.8% (inactive).
In the case of `O=C(Cl)c1cccc([N+](=O)[O-])c1`, the “activity change, negative = cytotoxicity” value is reported as 2.34% (inactive).
With `ClC(Cl)Cl` the “activity change, negative = cytotoxicity” value was -6.05% (inactive).
For `CCCCCCOc1ccc(N)cc1`, the “activity change, negative = cytotoxicity” value was 0.528% (inactive).
For `CCN(CC)C(=O)N(CC)CC`, the “activity change, negative = cytotoxicity” value was 13% (inactive).
With `Cc1ccc(C(C)C)cc1O` the “activity change, negative = cytotoxicity” value was -0.709% (inactive).
For `CN1CCC[C@@H]1Cc1c[nH]c2ccc(CCS(=O)(=O)c3ccccc3)cc12`, the “activity change, negative = cytotoxicity” value was -20.3% [at 42.5 µM] (inactive).
In the case of `CCCCCCCOC(=O)CCC`, the “activity change, negative = cytotoxicity” value is reported as 6.44% (inactive).

Assay: Caspase-3/7 induction in HepG2 cells by small molecules, qHTS assay (AID 1346978); also: nearly all actives have a fitted effect of over 15% in size; also: potency is read from the fitted curve at half-maximal effect
Settings: HepG2 caspase-3/7 activation, Caspase-Glo luminescence, 17 h; series mostly up to 92.4 µM; caspase activation: at the top concentration
Procedure, shortened: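 Wild-type HepG2 cells (2,000/well) were settled 5 h at 37 C, 5% CO2, then exposed to compounds in DMSO for 17 h. Caspase-3/7 activity was read by luminescence 30 min after adding Caspase-Glo 3/7 reagent at room temperature.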
For `O=C1Nc2ccc([N+](=O)[O-])cc2C1=O`, the “caspase activation” value was -1.41% (inactive).
In the case of `C1CSCCS1`, the “caspase activation” value is reported as 1.06% (inactive).
With `CNCCC(Oc1ccccc1OC)c1ccccc1` (stereo unspecified) the “caspase activation” value was -0.662% [at 42.5 µM] (inactive).
For `Cc1c[nH]c(=S)[nH]c1=O`, the “caspase activation” value was 0.403% (inactive).
In the case of `C=C(C)C(=O)OCCOP(=O)(O)O`, the “caspase activation” value is reported as -1.17% (inactive).
In the case of `O=C1N(c2ccccc2)c2ccccc2C1(Cc1ccncc1)Cc1ccncc1`, the “caspase activation” value is reported as 0.0776% [at 42.5 µM] (inactive).
In the case of `CCOc1ccccc1N`, the “caspase activation” value is reported as 0.784% (inactive).
In the case of `CCCCCCCCCCCCOCCOS(=O)(=O)O`, the “caspase activation” value is reported as 0.31% (inactive).
For `O=C(Cl)c1cccc([N+](=O)[O-])c1`, the “caspase activation” value was -0.63% (inactive).
With `O=C(O)CN(CCN(CC(=O)O)CC(=O)O)CCN(CC(=O)O)CC(=O)O` the caspase activation was 0.916% [at 19 µM] (inactive).
In the case of `C=O`, the “caspase activation” value is reported as -1.79% (inactive).
With `O=C(O)[C@@H]1CSCN1` the “caspase activation” value was 0.147% [at 42.5 µM] (inactive).
For `ClC(Cl)Cl`, the “caspase activation” value was 3.29% (inactive).
For `CCN(CC)CCOc1ccc(Cc2ccccc2)cc1`, the “caspase activation” value was 0.0621% [at 42.5 µM] (inactive).
For `Cc1cc2c(s1)Nc1ccccc1N=C2N1CCN(C)CC1`, the “caspase activation” value was 2.95% [at 42.5 µM] (inactive).
For `CCOC(=O)COc1ccc2c(c1)CC(NCC(O)c1cccc(Cl)c1)CC2` (stereo unspecified), the Potency was 48.9 µM (active).
For `CCOc1ccc(NS(=O)(=O)c2ccc(N)cc2)nn1`, the “caspase activation” value was -0.108% [at 42.5 µM] (inactive).
For `Cc1ccsc1C(=CCCN1CCC[C@@H](C(=O)O)C1)c1sccc1C`, the “caspase activation” value was -0.689% [at 42.5 µM] (inactive).
For `CC(C)C[C@H](NC(=O)OCC1c2ccccc2-c2ccccc21)C(=O)O`, the “caspase activation” value was 0.477% (inactive).
With `CCc1cc2cc(OC)c(OC)cc2c(Cc2ccccc2)n1` the “caspase activation” value was -0.918% [at 42.5 µM] (inactive).
With `CCCCCCOc1ccc(N)cc1` the “caspase activation” value was -1.91% (inactive).
In the case of `COC(=O)c1ccc2cc(C(=O)OC)ccc2c1`, the caspase activation is reported as -5.84% [at 19 µM] (inactive).
In the case of `CCN(CC)C(=O)N(CC)CC`, the “caspase activation” value is reported as -0.428% (inactive).
For `CCOC(=O)C(Br)c1ccccc1` (stereo unspecified), the “caspase activation” value was -1% (inactive).
In the case of `Cc1ccc(C(C)C)cc1O`, the “caspase activation” value is reported as -1.89% (inactive).
In the case of `CN(C)C(=O)NC1(c2ccccc2)CCN(CCC[C@]2(c3ccc(Cl)c(Cl)c3)CCCN(C(=O)c3ccccc3)C2)CC1`, the caspase activation is reported as 1.95% [at 19 µM] (inactive).
In the case of `CCCCN1C[C@H](O)[C@@H](O)[C@H](O)[C@H]1CO`, the “caspase activation” value is reported as 0.0042% [at 42.5 µM] (inactive).
For `CC(C)NCC(O)COc1ccc(CCOCC2CC2)cc1` (stereo unspecified), the “caspase activation” value was 0.849% [at 42.5 µM] (inactive).
With `c1ccc(CN(CC2=NCCN2)c2ccccc2)cc1` the “caspase activation” value was 1.9% [at 42.5 µM] (inactive).
With `Nc1cccc(S(=O)(=O)O)c1` the “caspase activation” value was -0.633% (inactive).
In the case of `CN1CCN(C2=Nc3ccccc3Oc3ccc(Cl)cc32)CC1`, the “caspase activation” value is reported as 1.98% [at 42.5 µM] (inactive).
For `OCCN1CCN(CCO)CC1`, the “caspase activation” value was 0.361% (inactive).
In the case of `CCC(=O)c1ccc2c(c1)N(CCCN(C)C)c1ccccc1S2`, the “caspase activation” value is reported as 3.93% [at 42.5 µM] (inactive).
For `CN1CCC[C@@H]1Cc1c[nH]c2ccc(CCS(=O)(=O)c3ccccc3)cc12`, the “caspase activation” value was -0.641% [at 42.5 µM] (inactive).
For `Cc1cccc(C)c1NC(=O)CN1CCCCCC1`, the “caspase activation” value was -0.501% [at 42.5 µM] (inactive).
For `CC(C)=CCC[C@](C)(O)[C@@H]1CC=C(C)CC1`, the “caspase activation” value was 9.53% (inactive).
For `C=CCc1cc(OC)c(O)c(C(=O)NCCO)c1`, the “caspase activation” value was 0.362% [at 42.5 µM] (inactive).
In the case of `CC(C)OC(C)C`, the “caspase activation” value is reported as 2.9% (inactive).
With `CCCCCCCOC(=O)CCC` the “caspase activation” value was 0.187% (inactive).

Assay: Caspase-3/7 induction in CHO-K1 cells by small molecules, qHTS cell viability counter screen (AID 1346979); also: nearly all actives have a fitted effect of over 35% in size; also: potency is read from the fitted curve at half-maximal effect
Settings: CellTiter-Fluor fluorescence, 17 h; series mostly up to 92.4 µM; activity change, negative = cytotoxicity: at the top concentration
Procedure, shortened: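 Wild-type CHO-K1 cells were seeded at 1,500 per well, rested 5hr at 37 C, then exposed to compounds in DMSO. After 16hr, CellTiter-Fluor reagent was added and fluorescence read 1hr later as the viability measure.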
For `C1CSCCS1`, the “activity change, negative = cytotoxicity” value was 4.55% (inactive).
With `CNCCC(Oc1ccccc1OC)c1ccccc1` (stereo unspecified) the “activity change, negative = cytotoxicity” value was -2.01% [at 42.5 µM] (inactive).
In the case of `Cc1c[nH]c(=S)[nH]c1=O`, the “activity change, negative = cytotoxicity” value is reported as 3.03% (inactive).
With `CCOc1ccccc1N` the “activity change, negative = cytotoxicity” value was 0.468% (inactive).
In the case of `O=C(O)CN(CCN(CC(=O)O)CC(=O)O)CCN(CC(=O)O)CC(=O)O`, the Potency is reported as 13 µM (active).
In the case of `C=O`, the “activity change, negative = cytotoxicity” value is reported as 7.25% (inactive).
In the case of `O=C(O)[C@@H]1CSCN1`, the “activity change, negative = cytotoxicity” value is reported as 1.64% [at 42.5 µM] (inactive).
In the case of `CCN(CC)CCOc1ccc(Cc2ccccc2)cc1`, the “activity change, negative = cytotoxicity” value is reported as 4.44% [at 42.5 µM] (inactive).
In the case of `Cc1cc2c(s1)Nc1ccccc1N=C2N1CCN(C)CC1`, the Potency is reported as 7.5 µM (active).
For `CCOc1ccc(NS(=O)(=O)c2ccc(N)cc2)nn1`, the “activity change, negative = cytotoxicity” value was 10.1% [at 42.5 µM] (inactive).
In the case of `CC(C)C[C@H](NC(=O)OCC1c2ccccc2-c2ccccc21)C(=O)O`, the “activity change, negative = cytotoxicity” value is reported as 6.33% (inactive).
With `COC(=O)c1ccc2cc(C(=O)OC)ccc2c1` the activity change, negative = cytotoxicity was 6.59% [at 19 µM] (inactive).
For `CCN(CC)C(=O)N(CC)CC`, the “activity change, negative = cytotoxicity” value was 1.57% (inactive).
With `CCOC(=O)C(Br)c1ccccc1` (stereo unspecified) the “activity change, negative = cytotoxicity” value was -0.428% (inactive).
For `Cc1ccc(C(C)C)cc1O`, the “activity change, negative = cytotoxicity” value was -1.54% (inactive).
For `CCCCN1C[C@H](O)[C@@H](O)[C@H](O)[C@H]1CO`, the “activity change, negative = cytotoxicity” value was -11.1% [at 42.5 µM] (inactive).
In the case of `CC(C)NCC(O)COc1ccc(CCOCC2CC2)cc1` (stereo unspecified), the “activity change, negative = cytotoxicity” value is reported as 0.864% [at 42.5 µM] (inactive).
In the case of `c1ccc(CN(CC2=NCCN2)c2ccccc2)cc1`, the “activity change, negative = cytotoxicity” value is reported as 0.248% [at 42.5 µM] (inactive).
With `Nc1cccc(S(=O)(=O)O)c1` the “activity change, negative = cytotoxicity” value was 2.57% (inactive).
For `OCCN1CCN(CCO)CC1`, the “activity change, negative = cytotoxicity” value was -0.872% (inactive).
With `CCC(=O)c1ccc2c(c1)N(CCCN(C)C)c1ccccc1S2` the “activity change, negative = cytotoxicity” value was -13.6% [at 42.5 µM] (inactive).
In the case of `CN1CCC[C@@H]1Cc1c[nH]c2ccc(CCS(=O)(=O)c3ccccc3)cc12`, the “activity change, negative = cytotoxicity” value is reported as -1.15% [at 42.5 µM] (inactive).
With `Cc1cccc(C)c1NC(=O)CN1CCCCCC1` the “activity change, negative = cytotoxicity” value was 0.579% [at 42.5 µM] (inactive).
With `C=CCc1cc(OC)c(O)c(C(=O)NCCO)c1` the “activity change, negative = cytotoxicity” value was 2.95% [at 42.5 µM] (inactive).
With `CC(C)OC(C)C` the “activity change, negative = cytotoxicity” value was 9.13% (inactive).
In the case of `CCCCCCCOC(=O)CCC`, the “activity change, negative = cytotoxicity” value is reported as 2.86% (inactive).

Source: PubChem BioAssay (Tox21)
% is scaled to controls: 0 for no effect and ±100 for the full control effect.
